The source of these data is PubChem BioAssay AID1963315 (National Center for Advancing Translational Sciences (NCATS), 2024).

SMILES strings stand for the structures. Results filed as inconclusive are left out. A number with no mark means an inactive call. Active and inactive are the calls of the source. Calls follow the shape of the full dose curve.

Tyrosine-protein kinase ABL1 (Homo sapiens), sequence (P00519 whole entry, looked up): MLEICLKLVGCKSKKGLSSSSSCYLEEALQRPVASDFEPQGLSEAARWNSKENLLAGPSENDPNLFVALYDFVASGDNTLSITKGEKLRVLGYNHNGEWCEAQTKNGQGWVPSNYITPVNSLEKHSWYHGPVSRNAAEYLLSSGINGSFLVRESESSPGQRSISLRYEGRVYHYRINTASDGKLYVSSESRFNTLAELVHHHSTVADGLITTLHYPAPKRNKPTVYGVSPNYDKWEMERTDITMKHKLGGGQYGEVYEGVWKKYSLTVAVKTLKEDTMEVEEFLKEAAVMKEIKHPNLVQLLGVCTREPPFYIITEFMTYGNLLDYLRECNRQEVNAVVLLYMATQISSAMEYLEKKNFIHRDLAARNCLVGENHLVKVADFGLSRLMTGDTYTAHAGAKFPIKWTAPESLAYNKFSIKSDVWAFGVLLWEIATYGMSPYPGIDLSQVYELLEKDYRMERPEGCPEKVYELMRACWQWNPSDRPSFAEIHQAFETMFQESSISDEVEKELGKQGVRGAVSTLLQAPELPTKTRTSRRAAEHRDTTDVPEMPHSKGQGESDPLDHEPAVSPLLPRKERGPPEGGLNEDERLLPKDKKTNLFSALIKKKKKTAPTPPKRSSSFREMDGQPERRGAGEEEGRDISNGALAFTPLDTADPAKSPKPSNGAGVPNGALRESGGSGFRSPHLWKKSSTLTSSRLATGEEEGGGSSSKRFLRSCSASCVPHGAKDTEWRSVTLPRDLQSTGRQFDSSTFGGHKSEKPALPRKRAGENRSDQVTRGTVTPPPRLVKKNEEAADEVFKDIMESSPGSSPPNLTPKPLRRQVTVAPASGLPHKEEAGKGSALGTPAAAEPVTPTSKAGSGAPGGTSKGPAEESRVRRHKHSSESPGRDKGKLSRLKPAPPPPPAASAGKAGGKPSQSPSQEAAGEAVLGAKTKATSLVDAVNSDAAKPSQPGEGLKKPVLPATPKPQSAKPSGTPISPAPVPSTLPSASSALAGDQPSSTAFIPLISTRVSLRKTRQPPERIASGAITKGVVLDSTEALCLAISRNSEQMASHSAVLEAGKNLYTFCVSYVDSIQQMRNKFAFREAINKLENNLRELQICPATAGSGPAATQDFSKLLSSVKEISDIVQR

The assay addresses Tyrosine-protein kinase ABL1 (Homo sapiens) (UniProt P00519). Kind of assay: ABL1 kinase (ABL1-N-HiBiT) SDR gain of signal screen. Particulars: Purified ABL1-N-HiBiT enzyme, Nano-Glo HiBiT luminescence, 30 min compound incubation; series mostly up to 32.9 µM; activity change, gain of signal: at the top concentration. The source says: National Center for Advancing Translational Sciences (NCATS),
National Institute of Health (NIH), Maryland
Discovery and optimization of novel protein-binding ligands underlies many of the methods and applications of biology, drug discovery, clinical diagnostics, and environmental toxicology. Assays for detecting the interaction of, for example, a molecule with a macromolecular target also referred to here as the target of interest (TOI) is dependent on a compatible output technology. Depending on the nature and knowledge surrounding the TOI, whether a receptor, enzyme, regulatory subunit or scaffold, or a sequence-defined nucleic acid folded into a complex tertiary structure, assay strategies can vary widely.
Here we exploit ligand-biased changes in the structural dynamics of the target protein to control reporter alpha complementation allowing a non-competitive, non-functional, non-separation measure of ligand-target interaction.
Secondly, we show the specificity and sensitivity of the SDR for the Abelson tyrosine kinase (ABL1) compared to the serine/threonine protein kinase A, using an enriched chemical library of 128 compounds selected, in part, for activity annotated with ABL1 kinase activity using the Pharos database (3).
(1) A. S. Dixon et al., NanoLuc Complementation Reporter Optimized for Accurate Measurement of Protein Interactions in Cells. ACS Chem Biol 11, 400-408 (2016).
Chemistry & Biology, 19, 1060 - 1072 (2012).
(3) K. J. Kelleher et al., Pharos 2023: an integrated resource for the understudied human proteome. Nucleic Acids Res 51, D1405-D1416 (2023).
PROTOCOL TABLE (as described by Inglese J, Shamu CE and Guy RK. 2007)
SEQUENCE No. (e.g., 1, 2, 3, etc.); […] (e.g., C. elegans, Compounds, Incubation, Read, etc.); VALUE and DESCRIPTION.
1. Reagent. Dispense 4 uL ABL1-N-HiBiT enzyme per well at a final enzyme concentration of 10 nM in buffer without ATP (SDR assay) into columns 2-48 of four replicate Greiner 1536-well white, solid bottom high base, medium plates per assay. Dispense respective buffer without enzyme at 4 uL/well in column 1 of assay plates using BioRaptr 2.
2. Compounds. Library compounds added at 23 nL/well by pin transfer. DMSO neutral control and imatinib positive control added at 25 nL/well, transfer by Mosquito dispenser.
3. Incubation. Incubate enzyme and compounds at room temperature for 30 min, protected from light.
4. Reagent. (SDR assay) Add 3 uL/well of Nano-Glo HiBiT reagent (Promega) to assay plates with or without ATP.
5. Incubation. (SDR assay) Incubate enzyme solution and HiBiT reagent at room temperature for 10 min, protect from light.
6. Detector. (SDR assay) Luminescence measured using CCD-based camera (ViewLux) with settings as follows: Exposure, 1 sec; Gain, High; Speed, Slow; Binning, 2X.
Inglese J, Shamu CE and Guy RK, Reporting data from high throughput screening of small molecule libraries, Nature Chemical Biology, 2007, 3(8): 438-441. doi.org/10.1038/nchembio0807-438.
(In general: The HiBiT peptide binds its large partner to form an active luciferase.)
Take `COC(=O)Nc1ccc(-c2nc(N3CCOCC3)c3cnn(C4CCN(C(=O)OC)CC4)c3n2)cc1`: the “activity change, gain of signal” value was 1.9%.

Consider `O=C(NCCO)c1cccc(-c2cc(Nc3ccc(OC(F)(F)F)cc3)ncn2)c1`, for which the “activity change, gain of signal” value is 16.7%.

As to `S=C(NCc1ccc2c(c1)OCO2)N1CCN(c2ncnc3c2oc2ccccc23)CC1`, the “activity change, gain of signal” value was 10.6%.

In the case of `O=C(c1cccc(Cl)c1F)N1CCN(Cc2cccc(Nc3nccs3)n2)CC1`, the Potency is 3930 nM (active).

As to `COc1ccc(CNC(=O)Nc2ncc([N+](=O)[O-])s2)cc1`, the “activity change, gain of signal” value was -14.6%.

`N#Cc1cccc(-c2c[nH]c3ncnc(N4CCOCC4)c23)c1`: the Potency is 10200 nM (active).

For `O=C(Nc1ccc(OC(F)(F)F)cc1)c1sccc1NCc1ccnc2ccccc12`, the “activity change, gain of signal” value was 19.1%.

As for `NC1CCC(Nc2nc(Nc3ccc(C(=O)N4CCCCC4)cc3)c3ncn(-c4cccc(F)c4)c3n2)CC1` (stereo not given), the Potency is 255 nM (active).

`COc1cc(NC(=O)c2cccc(-n3cc(NC(=O)Nc4cccc(C)c4)cn3)c2)cc(OC)c1OC`: the “activity change, gain of signal” value is 9.84%.

For the compound `Oc1ccc(-c2ccc(-c3cc(Nc4cccc(CNC5CC5)c4)n[nH]3)cc2)c(O)c1`, the Potency is 9600 nM (active).

For the compound `CC1(C)OCCn2c1nc1c(N3CCOCC3)nc(-c3cnc(N)nc3)nc12`, the Potency was 6230 nM (active).

Regarding `Cn1sc(=O)n(Cc2ccccc2)c1=O`, the “activity change, gain of signal” value was -4.94%.

As to `Nc1ncccc1-c1nc2ccc(-c3ccccc3)nc2n1-c1ccc(C2(N)CCC2)cc1`, the “activity change, gain of signal” value is 1.51%.

Turning to `O=c1c(O)c(-c2ccc(O)c(O)c2)oc2cc(O)cc(O)c12`, the Potency is 8310 nM (active).

For `CCN1CCN(Cc2ccc(NC(=O)c3ccc(C)c(NC(=O)c4cncc(-c5cccs5)c4)c3)cc2C(F)(F)F)CC1`, the Potency was 5.22 nM (active).

Take `C=CC(=O)N1CCC(Oc2cc3c(Nc4ccc(Cl)c(Cl)c4F)ncnc3cc2OC)CC1`: the Potency is 10800 nM (active).

In the case of `Cc1cc(Nc2ncc3cc(-c4c(Cl)cccc4Cl)c(=O)n(C)c3n2)ccc1F`, the Potency is 4.94 nM (active).

As for `O=C(Nc1cc(C(F)(F)F)ccc1N1CCCCC1)c1ccncc1`, the “activity change, gain of signal” value was -5.06%.

Take `CN1CCN(CCCNc2ncc(Cl)c(-c3cc4c(C(=O)NC5CC5)cccc4s3)n2)CC1`: the “activity change, gain of signal” value was -13.8%.

In the case of `c1ccc2c(-c3cnn4cc(-c5ccc(N6CCNCC6)cc5)cnc34)ccnc2c1`, the Potency was 148 nM (active).

For the compound `CCOc1ccn(-c2ccc(F)cc2)c(=O)c1C(=O)Nc1ccc(Oc2ccnc(N)c2Cl)c(F)c1`, the Potency was 4160 nM (active).

As for `CO[C@H]1/C=C/O[C@@]2(C)Oc3c(C)c(O)c4c(O)c(c(/C=N\N5CCN(C6CCCC6)CC5)c(O)c4c3C2=O)NC(=O)/C(C)=C\C=C\[C@H](C)[C@H](O)[C@@H](C)[C@@H](O)[C@@H](C)[C@H](OC(C)=O)[C@@H]1C`, the “activity change, gain of signal” value is -35.9%.

For the compound `CN1CCN(Cc2ccc(-c3cnc4[nH]cc(-c5ccc6[nH]ccc6c5)c4c3)cc2)CC1`, the Potency is 331 nM (active).

`Cc1[nH]nc2ncc(C(=O)N3CCC[C@H]3c3ccc(Cl)cc3)cc12`: the “activity change, gain of signal” value was 7.19%.

In the case of `O=C1C(c2c(O)[nH]c3ccccc23)=Nc2ccccc21`, the “activity change, gain of signal” value is -1.14%.

As to `Nc1nc(Nc2ccc(S(N)(=O)=O)cc2)n(C(=S)Nc2c(F)cccc2F)n1`, the Potency is 248 nM (active).

Regarding `Cc1cc(F)ccc1-c1nc(NCCN=C(N)NC#N)nc2c1ccc(=O)n2-c1c(F)cccc1F`, the “activity change, gain of signal” value is 4.17%.

As for `O=c1cc(N2CCOCC2)nc2c3ccccc3ccn12`, the Potency is 8550 nM (active).

`C[C@@H](NC(=O)c1ncnc(N)c1Cl)c1ncc(C(=O)Nc2cc(C(F)(F)F)c(Cl)cn2)s1`: the Potency is 241 nM (active).

`CC(C)(NS(=O)(=O)c1ccc2c(Cl)cnc(N=C(N)N)c2c1)C(=O)O`: the “activity change, gain of signal” value was -29.5%.

On to `O=S(=O)(/N=C/c1c(O)ccc2ccccc12)c1cccs1`, for which the “activity change, gain of signal” value was 1.83%.

On to `Cc1c(Cl)cccc1S(=O)(=O)Nc1nc(NCCc2ccccc2)nc2c1CN(Cc1ccccc1)CC2`, for which the “activity change, gain of signal” value was -28.3%.

As for `COc1cc(N2CCN(C)CC2)ccc1Nc1nc(N)c(C(=O)c2c(Cl)cccc2Cl)s1`, the “activity change, gain of signal” value was 1.1%.

For `Cc1ccc(C(=O)Nc2ccc(CN3CCN(C)CC3)c(C(F)(F)F)c2)cc1C#Cc1cnc2[nH]ncc2c1`, the Potency is 4.14 nM (active).

Consider `Cc1cc(O)c2c(c1)C(=O)c1cc(O)cc(O)c1C2=O`, for which the “activity change, gain of signal” value was 2.25%.

On to `C[C@@H]1CN(CC(=O)Nc2ccc3c(c2)Cc2cccc(-c4cc(=O)cc(N5CCOCC5)o4)c2S3)C[C@H](C)O1`, for which the “activity change, gain of signal” value was -12.9%.

Take `Cc1cccc(/C=N/Nc2cc(N3CCOCC3)nc(OCCc3ccccn3)n2)c1`: the “activity change, gain of signal” value is 5.57% [at 26.3 µM].

In the case of `Cc1cccc(C)c1-n1c(=O)c2cnc(Nc3ccc(N4CCN(C)CC4)cc3)nc2n2c3ccccc3nc12`, the Potency was 55.5 nM (active).

Take `Cc1ccc(NC(=O)N2CCN(c3nc(N)nc4sc(-c5cccnc5)nc34)CC2)cc1`: the “activity change, gain of signal” value was 21.7%.

As to `CN1CCN(c2ccc(Nc3ncc4cc(C#N)c(=O)n(C5CCCC5)c4n3)cc2)CC1`, the Potency is 29.5 nM (active).
